Compound activity deposited in PubChem by National Center for Advancing Translational Sciences (NCATS).
AMA1-RON2 inh: qHTS for Inhibitors of AMA1-RON; Towards Development of Antimalarial Drug Lead: Primary Screen; Potency, µM (highest dose often 58.2 µM), for inactives: at the highest dose activity change, negative = inhibition, actives largely listed as inhibitors; hit rate 0.2% among 360,000; AID 720542, 2013; AlphaScreen AMA1-biotinylated RON2 peptide binding; Plasmodium falciparum AMA1 (3D7) - RON2 peptide interaction;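 note: 0% = vehicle wells and -100% = peptide control; nearly all actives have a fitted effect of over 45% in size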
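AMA1 (3D7) with his tag at 25 nM final met compounds first, then biotinylated RON2 peptide at 25 nM; detection used donor plus acceptor beads, 10 µg/mL apiece, read by AlphaScreen after 30 min at room temperature.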
AmpC no deterg: qHTS Inhibitors of AmpC Beta-Lactamase (assay without detergent) | AmpC nitrocefin hydrolysis, absorbance 480 nm, 0.0001% Triton | Potency, µM (doses to about 57.1 µM), without a hit: at the highest dose activity change, negative = inhibition, actives largely listed as inhibitors | hit rate 0.52% among 330,000;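 note: plate controls were no compound for no effect and no enzyme for full effect; nearly all actives have a fitted effect of over 20% in size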
Target sequence (P00811 whole entry, looked up): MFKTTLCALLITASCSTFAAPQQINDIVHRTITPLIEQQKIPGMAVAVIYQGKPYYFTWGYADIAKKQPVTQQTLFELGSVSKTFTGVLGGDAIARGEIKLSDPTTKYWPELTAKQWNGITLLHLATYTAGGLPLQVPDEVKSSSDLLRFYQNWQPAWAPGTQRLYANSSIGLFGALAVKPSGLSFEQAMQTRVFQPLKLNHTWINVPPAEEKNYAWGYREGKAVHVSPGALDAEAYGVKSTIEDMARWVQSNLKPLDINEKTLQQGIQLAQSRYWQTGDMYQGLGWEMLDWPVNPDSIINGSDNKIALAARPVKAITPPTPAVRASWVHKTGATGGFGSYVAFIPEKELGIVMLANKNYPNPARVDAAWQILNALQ
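20 mM phosphate pH 7.0 + 0.01% (detergent screen) or 0.0001% Triton X-100; 5.3 nM AmpC reagent; cpd preinc 15 min RT; nitrocefin (800 uM stock) to start; A480 q20 s × 4 min; Activity was normalised to no-enzyme and no-compound control wells.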
AmpC detergent: qHTS Inhibitors of AmpC Beta-Lactamase (assay with detergent); Potency, µM (highest dose often 114 µM), for inactives: at the top dose activity change, negative = inhibition, actives largely listed as inhibitors; P00811; hit rate 0.041% among 370,000; AmpC hydrolysis of nitrocefin, absorbance 480 nm, 0.01% Triton;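 note: 0% = no-compound wells and -100% = no-enzyme wells; nearly all actives have a fitted effect of over 25% in size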
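20 mM phosphate pH 7.0 + 0.01% (detergent screen) or 0.0001% Triton X-100; 5.3 nM AmpC reagent; cpd preinc 15 min RT; nitrocefin (800 uM stock) to start; A480 q20 s × 4 min; Activity was normalised to no-enzyme and no-compound control wells.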
RE007 growth inh: qHTS Assay for Inhibitors of the HIV-1 protein Vpr; Potency, µM (highest dose often 92.2 µM), without a hit: at the top dose activity change, negative = less growth, usual class: inhibitors; hit rate 0.21% among 360,000; S. pombe RE007 Vpr strain, BacTiter-Glo ATP luminescence, 24 h; active = well fitted falling curve with a large enough effect; inconclusive = small, poorly fitted or top-dose-only effect; inactive = no such curve, though single readings can be large or run the other way; note: nearly all actives have a fitted effect of over 50% in size
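Fission yeast strain RE007, carrying one chromosomally integrated HIV-1 vpr copy, was seeded at OD 0.01 in PMG+AL medium with 23 nL pinned compound. After 24 h at 30 °C and 99% humidity, viability was read by BacTiter-Glo luminescence.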
Sm TGR inh: qHTS Assay for the Inhibitors of Schistosoma Mansoni Peroxiredoxins. Schistosoma mansoni thioredoxin glutathione reductase (TGR), Q962Y6. purified TGR, DTNB reduction, TNB absorbance 405 nm. Potency, µM (series often up to 114 µM), without a hit: at the highest dose activity change, negative = inhibition, hits mostly inhibitors. hit rate 3% among 360,000. AID 485364, 2010; note: nearly all actives have a fitted effect of over 60% in size
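Kinetic colorimetric format: TGR-catalysed, NADPH-driven DTNB reduction monitored via TNB absorbance. Enzyme dispensed at 20 nM; compound exposure 15 min at room temperature before reaction start.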
The depositor's hits bear a star; ? = inconclusive; . = not tested or not shown; [ ] = another dose, or the depositor's remark. Shown are actives, neighbours in structure and some others; about 3.2% of the full set was active somewhere. Unless noted, calls come from the whole dose curve; as a rule, active = well fitted curve in the direction sought with a large enough effect; inconclusive = small, poorly fitted or top-dose-only effect, or another doubt; inactive = no such curve, though single readings can be large; an effect the other way counts as inactive or inconclusive. Unless noted, % is set by controls: 0 for no effect and ±100 for the full control effect; potency is the fitted concentration of half-maximal effect.

SMILES	AMA1-RON2 inh	AmpC no deterg	AmpC detergent	RE007 growth inh	Sm TGR inh
COc1cccc(C(=O)/C=C/c2ccc(N3CCCCC3)c([N+](=O)[O-])c2)c1	5µM*	-28%	-4%	-15%	3%
O=C1C2C3C=CC(C3=C(c3ccccc3)c3ccccc3)C2C(=O)N1Cc1ccccc1 (stereo not given)	-9%	-20%	7%	?	7.9µM*
O=[N+]([O-])c1ccc(Sc2ccccn2)nc1	6%	-8%	-5%	-4%	-19%
O=C(c1ccccc1)c1ccc2nc(-c3ccco3)c(-c3ccco3)nc2c1	?	25µM*	4%	-3%	.
CCCCC#Cc1ccc(C(=O)NNC(=O)Nc2cc(Cl)cc(Cl)c2)o1	125%	14µM*	5%	-7%	3%
CCOc1ccccc1NC(=O)CSc1nnc(-c2ccco2)n1Cc1ccco1	-15%	28%	-17%	5%	50µM*
COc1ccc(N2C(=O)CC(N3CCOCC3)C2=O)cc1 (stereo not given)	0%	-19%	?	?	25µM*
O=C1NC(=O)/C(=C\c2ccc(Sc3ccc(Cl)cc3)o2)N1	-14%	-41%	?	-20%	50µM*
C/C=C(\C)C(=O)NCCN1C2=NC[C@@H](Cc3ccccc3)N2C[C@H]1Cc1ccc(O)cc1	-6%	-1%	6%	-9%	-1%
Cc1nc2sc(C(=O)O)c(N)c2c2c1COC(C)(C)C2	27%	-1%	?	15%	0%
CCOC(=O)C1CCN(C(=O)COC(=O)c2cccc(F)c2)CC1	-9%	-3%	-3%	-8%	2%
C(=C\c1ccco1)/C1=NN(c2ccccc2)C(c2ccco2)C1 (stereo not given)	0%	-49%	-11%	-3%	28µM*
O=C(CSc1nnc(SCc2cccc3ccccc23)s1)N/N=C/C=C/c1ccccc1[N+](=O)[O-]	14%[2.32 µM]	14µM*	-2%	19%	2%
CSc1nc(O)c(N=Nc2ccc(F)cc2F)c(=O)[nH]1	3%	-22%	3%	25µM*	-7%
O=C(/C=C/c1ccco1)NC(=S)Nc1ccccc1N1CCCC1	-3%	-26%	7%	1%	.
CCN(C(=O)Cn1ncc2c1-c1cc(C)ccc1OC2)c1cc(Cl)ccc1OC	.	.	3%	.	1%
Cc1ccc(C(=O)Oc2oc(-c3ccco3)nc2C=Nc2ccc(Cl)cc2)cc1	2%	-21%	-1%	-16%	2.2µM*
O=c1cc(-c2ccc(O)cc2)oc2c(-c3c(O)cc(O)c4c(=O)cc(-c5ccc(O)cc5)oc34)c(O)cc(O)c12	-11%	-41%	.	10%	.
O=C(CN1C(=O)c2ccccc2C1=O)NCc1ccccn1	87%	-12%	?	12%	0%
COc1ccc(CN(C)c2ccc(-c3nc(-c4ccccc4)no3)cc2[N+](=O)[O-])cc1	.	.	13%	.	-3%
CCc1c(C)sc2c1CCN(Cc1ccccc1)C2c1ccccc1 (stereo not given)	.	.	13%	.	6%
Clc1ccc(Sc2ccc(/C=N/n3cnnc3)o2)cc1	-8%	20%	4%	10%	?
Cc1ccc(C(C)CCN2CCC(n3nccc3NC(=O)c3ccccc3)CC2)o1 (stereo not given)	0%	37%	?	-11%	35µM*
CCN(CC)c1ccc(-n2nc3cc(C)c(NC(=O)c4ccccc4F)cc3n2)cc1	.	.	15%	.	0%
CN(CCCC1CCCC1)C(=O)CC1C(=O)NCCN1Cc1ccc(F)cc1 (stereo not given)	15%	172%	?	8%	28µM*
SMILES	AMA1-RON2 inh	AmpC no deterg	AmpC detergent	RE007 growth inh	Sm TGR inh
COc1ccc(C(C)=O)cc1COC(=O)c1c(C)nn(-c2ccccc2)c1C	-2%	116%	3%	4%	?
Cc1ccc(N2C(=O)NC(=O)/C(=C\c3cnc(-c4ccccc4)nc3)C2=O)cc1	-4%	-24%	-10%	?	1.6µM*
O=C(CCSc1ccccc1)Nc1nc2c(s1)COc1ccccc1-2	56%	3.2µM*	?	14%	-22%
Cc1ccc(S(=O)(=O)c2cn(C)c3cc(N4CCOCC4)c(F)cc3c2=O)c(C)c1	.	.	20%	.	4%
COCCN1C(=S)N[C@@H](c2ccccc2)C(C(=O)OC)=C1C	.	54%	?	.	32µM*
CC(C)(C)n1nnnc1C(c1cccnc1)N1CCN(c2ccccc2F)CC1 (stereo not given)	-4%	-5%	-1%	-4%	-24%
Cc1ccc(/C=c2\sc3n(c2=O)CN(c2cccc(Br)c2)CN=3)o1	-9%	-31%	-4%	4%	25µM*
COC(=O)c1c(NC(=O)CN2C(=O)NC3(CCc4ccccc4C3)C2=O)sc2c1CCCCC2 (stereo not given)	-5%	3.5µM*	-16%	-1%	1%
COc1ccc(-c2nc(CS(=O)CC(=O)NC3CCCC3)c(C)o2)cc1OC (stereo not given)	9%	34%	0%	-10%	20µM*
CC1CCN(S(=O)(=O)c2cc(C(=O)NCc3ccc(F)cc3)n(C)c2)CC1	.	.	-3%	.	1%
COC(=O)C1=C(C(=O)OC)C2C(C)=CC(C)=CN2C(C(=O)OC)=C1C(=O)OC (stereo not given)	-30%	-15%	-2%	-7%	40µM*
Cc1ccc(NC(=O)CN2C(=O)c3ccccc3Sc3ncccc32)c(C)c1	.	.	17%	.	-1%
COc1ccc(-c2nc(CS(=O)CC(=O)NC3CCCc4ccccc43)c(C)o2)cc1OC (stereo not given)	-11%	101%	-15%	-2%	20µM*
CN(CC(=O)Nc1cccc(Cl)c1)S(=O)(=O)c1ccc2[nH]c3c(c2c1)CCCC3	.	.	15%	.	-2%
CC1CCCCN1CCCNC(=O)c1ccc2c(c1)sc1nc(-c3ccc(F)cc3)cn12 (stereo not given)	.	.	2%	.	-3%
O=C(O)c1ccc(/C=C2\SC(=S)N(Nc3ccccc3)C2=O)cc1	0%	-29%	0%	17%	3.2µM*
C=CC(=O)Nc1cccc(N(C)c2ccnc(Nc3ccc(N4CCN(C)CC4)cc3)n2)c1	22µM*	.	.	-29%	.
c1cc(CNCCc2ccc3c(c2)OCO3)ccn1	?	14%	?	3%	45µM*
